# Laboratory results taken from PubChem BioAssay (Tox21).
# Inconclusive results are not listed. Entries that show only a call come without a potency. Activity calls are given as the source filed them. Unless noted, calls come from the whole dose curve; as a rule, active = well fitted curve in the direction sought with a large enough effect in the repeat runs; inconclusive = weak or mixed curves; inactive = no such curve, though single readings can be large; an effect the other way counts as inactive or inconclusive.
# Experiments:
# [1] = target: Thyrotropin-releasing hormone receptor (Homo sapiens) (UniProt P34981); assay: qHTS assay to identify small molecule agonists of the thyrotropin-releasing hormone receptor (TRHR) signaling pathway (AID 1346891; calls by dose curve;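 note: HEK293 cells expressing TRHR with calcium dye readout; series mostly up to about 58 µM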)
# Outline: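 In 1536-format, 1500 TRHR-Hek293 cells per well grew 18 h, took up calcium dye for 2 h at 37 °C, received compound, and were read kinetically; 15-point titrations, triplicates.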
# [2] = Human pregnane X receptor (PXR) small molecule agonists, qHTS cell viability counter screen (AID 1346977); note: nearly all actives have a fitted effect of over 50% in size; note: potency is the fitted concentration of half-maximal effect
# Outline: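 Readout is CellTiter-Fluor fluorescence from PXR-Luc HepG2 cells. Plated cells rested 5hr, then were treated with compounds for 24hr at 37C and 5% CO2, with reagent present during the last hour.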
# [3] = Caspase-3/7 induction in HepG2 cells by small molecules, qHTS assay (AID 1346978); note: nearly all actives have a fitted effect of over 15% in size
# Outline: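 Wild-type HepG2 cells (2,000/well) were settled 5 h at 37 C, 5% CO2, then exposed to compounds in DMSO for 17 h. Caspase-3/7 activity was read by luminescence 30 min after adding Caspase-Glo 3/7 reagent at room temperature.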
# [4] = Caspase-3/7 induction in CHO-K1 cells by small molecules, qHTS cell viability counter screen (AID 1346979); note: nearly all actives have a fitted effect of over 35% in size; note: potency is the fitted concentration of half-maximal effect
# Outline: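 To flag cytotoxic compounds, treated CHO-K1 wild-type cells were given CellTiter-Fluor at 16hr and read fluorescently after 1hr at 37C; the caspase-3/7 luminescence was measured in these same wells.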
# [5] = Caspase-3/7 induction in CHO-K1 cells by small molecules, qHTS assay (AID 1346980); note: nearly all actives have a fitted effect of over 15% in size
# Outline: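 Wild-type cells were seeded at 1,500 per well and settled 5 hr at 37 C, 5% CO2, then exposed to DMSO-dissolved compounds for 17 hr. Caspase-Glo 3/7 reagent was added, and luminescence was read after 30min at room temperature.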
# [6] = Caspase-3/7 induction in HepG2 cells by small molecules, qHTS cell viability counter screen (AID 1346981); note: series mostly up to about 92 µM; nearly all actives have a fitted effect of over 30% in size
# Outline: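 In this quantitative HTS counter screen, compounds delivered in DMSO were left on unmodified HepG2 cells for 16 hr at 37 C. Viability was then determined fluorometrically with CellTiter-Fluor, in parallel with caspase-3/7 induction in the same wells.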
# [7] = target: Nuclear receptor subfamily 1 group I member 2 (Homo sapiens) (UniProt O75469); assay: Human pregnane X receptor (PXR) small molecule agonists, qHTS assay (AID 1346982); note: nearly all actives have a fitted effect of over 35% in size; note: potency is the fitted concentration of half-maximal effect
# Outline: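 Reporter HepG2 cells expressing PXR-Luc are cultured in charcoal-stripped FBS (5%), treated with compounds for 24 hr at 37 C, and assayed by ONE-Glo luminescence after 30 min at room temperature.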
# [8] = target: Cytochrome P450 2C19 (Homo sapiens) (UniProt P33261); assay: Cytochrome P450 Family 2 Subfamily C Member 19 (CYP2C19) small molecule antagonists: luciferase reporter qHTS assay (AID 1671197); note: nearly all actives have a fitted effect of over 65% in size; note: potency is the fitted concentration of half-maximal effect
# Outline: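 P450-Glo CYP2C19 screening system; proluciferin substrate; DMSO compound stocks; 10 min RT preincubation; NADPH regeneration, 1 h at 37C; luciferin detection reagent, 20 min RT; luminescence as RLU.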
# [9] = target: Cytochrome P450 2C9 (Homo sapiens) (UniProt P11712); assay: Cytochrome P450 Family 2 Subfamily C Member 9 (CYP2C9) small molecule antagonists: luciferase reporter qHTS assay (AID 1671198); note: nearly all actives have a fitted effect of over 50% in size; note: potency is the fitted concentration of half-maximal effect
# Outline: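 CYP2C9 activity was measured with a P450-Glo proluciferin substrate. Enzyme–substrate mix was held with compound for 10 min at room temperature, then NADPH regeneration solution was added for 1 h at 37C. Luciferin product was read as luminescence.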
# [10] = target: Cytochrome P450 1A2 (Homo sapiens) (UniProt P05177); assay: Cytochrome P450 Family 1 Subfamily A Member 2 (CYP1A2) small molecule antagonists: luciferase reporter qHTS assay (AID 1671199); note: nearly all actives have a fitted effect of over 50% in size; note: potency is the fitted concentration of half-maximal effect
# Outline: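 Steps: enzyme-substrate mix dispensed; test compounds and furafylline control pinned in; 10 min room temperature; NADPH regeneration solution added, 1 h; reaction stopped with luciferin detection reagent; luminescence read after 20 min.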
# [11] = target: Voltage-gated inwardly rectifying potassium channel KCNH2 (Homo sapiens) (UniProt Q12809); assay: Human Ether-a-go-go-Related Gene (hERG) channel small molecule antagonists: fluorescence cell-based qHTS assay (AID 1671200);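 note: hERG-expressing U2OS cells given a thallium stimulus after FluxOR II dye loading; series mostly up to about 77 µM; nearly all actives have a fitted effect of over 50% in size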
# Outline: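 Measured: Tl+ flux via fluorescence (480/540 nm) in hERG-expressing U2OS cells after 1 h dye loading at room temperature.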
# [12] = target: Cytochrome P450 3A4 (Homo sapiens) (UniProt P08684); assay: Cytochrome P450 Family 3 Subfamily A Member 4 (CYP3A4) small molecule antagonists: luciferase reporter qHTS assay (AID 1671201); note: nearly all actives have a fitted effect of over 50% in size; note: potency is the fitted concentration of half-maximal effect
# Outline: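 Setup: enzyme-substrate mix, compound pin transfer, 10 min RT. Reaction: NADPH regeneration solution, 1 h RT. Readout: detection reagent stops turnover, luminescence measured after 20 min, expressed in relative luminescence units.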
# [13] = target: Cytochrome P450 2D6 (Homo sapiens) (UniProt P10635); assay: Cytochrome P450 Family 2 Subfamily D Member 6 (CYP2D6) small molecule antagonists: luciferase reporter qHTS assay (AID 1671196); note: nearly all actives have a fitted effect of over 50% in size; note: potency is the fitted concentration of half-maximal effect
# Outline: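 Test chemicals meet CYP2D6 plus proluciferin substrate (10 min, RT); NADPH regenerating solution then drives turnover for 1 h. Detection reagent halts the reaction; luminescence measured after 20 min.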
# [14] = target: Nuclear receptor subfamily 1 group I member 2 (Homo sapiens) (UniProt O75469); assay: CYP3A4 induction through human pregnane X receptor (PXR) by small molecules, qHTS assay (AID 1346984); note: nearly all actives have a fitted effect of over 40% in size
# Outline: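 Induction measured in HepG2-based DPX-2 cells co-expressing human PXR and a CYP3A4 promoter-driven luciferase. After a 24-hour compound exposure, cells received CYP3A4 luciferin substrate at 3uM final for 3 hours, and light output was then recorded.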
# [15] = target: Nuclear receptor subfamily 1 group I member 2 (Homo sapiens) (UniProt O75469); assay: Human pregnane X receptor (PXR) activation by small molecules, qHTS assay (AID 1346985); note: nearly all actives have a fitted effect of over 40% in size; note: potency is the fitted concentration of half-maximal effect
# Outline: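 DPX-2 cells (HepG2 co-transfected with a PXR response element and a CYP3A4-promoter luciferase construct) were seeded at 2,000 per well, rested 5 hr at 37C, then exposed to DMSO-dissolved compounds for 24 hr. Activation was read as luciferase luminescence.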
# [16] = target: Nuclear receptor subfamily 1 group I member 2 (Rattus norvegicus) (UniProt Q9R1A7); assay: Rat pregnane X receptor (rPXR) activation by small molecules, qHTS assay (AID 1346983); conditions: rPXR luciferase reporter cells, One-Glo luminescence, 24 h; max activation: stronger effect = higher value; note: potency is the fitted concentration of half-maximal effect; nearly all actives have a fitted effect of over 20% in size
# Outline: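 Cell-based rPXR luciferase reporter assay, 2,000 cells per well, rested 5hr at 37 C before compound addition in DMSO, then 24 hr at 37 C. One-Glo reagent was added and luminescence read after 30 min at room temperature.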
# Cytochrome P450 1A2 (Homo sapiens), sequence (P05177 whole entry, looked up): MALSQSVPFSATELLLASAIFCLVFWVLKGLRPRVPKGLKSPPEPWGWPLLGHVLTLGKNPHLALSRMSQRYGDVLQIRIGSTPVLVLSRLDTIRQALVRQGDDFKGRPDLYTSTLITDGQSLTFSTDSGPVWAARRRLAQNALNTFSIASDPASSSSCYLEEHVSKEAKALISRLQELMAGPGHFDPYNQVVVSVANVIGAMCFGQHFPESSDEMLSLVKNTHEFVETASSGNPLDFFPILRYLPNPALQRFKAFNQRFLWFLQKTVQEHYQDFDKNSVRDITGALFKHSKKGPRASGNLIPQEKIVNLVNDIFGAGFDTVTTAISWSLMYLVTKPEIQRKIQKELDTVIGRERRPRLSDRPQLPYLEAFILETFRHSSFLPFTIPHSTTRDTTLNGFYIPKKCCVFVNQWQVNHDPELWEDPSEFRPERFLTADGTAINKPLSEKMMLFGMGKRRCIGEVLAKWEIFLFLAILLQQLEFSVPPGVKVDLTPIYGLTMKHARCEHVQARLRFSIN
# Thyrotropin-releasing hormone receptor (Homo sapiens), sequence (P34981 whole entry, looked up): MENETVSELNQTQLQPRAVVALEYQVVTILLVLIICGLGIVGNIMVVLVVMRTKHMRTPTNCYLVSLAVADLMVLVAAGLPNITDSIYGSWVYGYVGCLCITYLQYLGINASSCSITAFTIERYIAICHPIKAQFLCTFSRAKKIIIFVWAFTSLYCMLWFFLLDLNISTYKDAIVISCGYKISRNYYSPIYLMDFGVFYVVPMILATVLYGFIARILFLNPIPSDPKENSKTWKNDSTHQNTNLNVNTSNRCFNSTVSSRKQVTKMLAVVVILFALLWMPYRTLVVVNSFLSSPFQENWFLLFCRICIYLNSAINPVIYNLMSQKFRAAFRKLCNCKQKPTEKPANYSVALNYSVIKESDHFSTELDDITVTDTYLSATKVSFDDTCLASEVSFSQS
# Cytochrome P450 2C9 (Homo sapiens), sequence (P11712 whole entry, looked up): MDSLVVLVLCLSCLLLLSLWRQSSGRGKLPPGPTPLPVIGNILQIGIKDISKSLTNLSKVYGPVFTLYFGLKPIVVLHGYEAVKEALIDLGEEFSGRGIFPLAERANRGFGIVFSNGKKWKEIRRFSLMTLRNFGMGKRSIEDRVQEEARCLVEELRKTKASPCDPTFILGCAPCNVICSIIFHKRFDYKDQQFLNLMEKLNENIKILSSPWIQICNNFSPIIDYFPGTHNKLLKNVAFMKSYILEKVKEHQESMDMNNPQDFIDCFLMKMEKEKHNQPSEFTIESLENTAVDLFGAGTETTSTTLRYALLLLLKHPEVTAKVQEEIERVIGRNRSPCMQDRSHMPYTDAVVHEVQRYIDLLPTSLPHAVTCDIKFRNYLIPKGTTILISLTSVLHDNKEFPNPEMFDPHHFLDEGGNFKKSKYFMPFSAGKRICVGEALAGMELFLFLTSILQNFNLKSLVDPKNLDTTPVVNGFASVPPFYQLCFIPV
# Voltage-gated inwardly rectifying potassium channel KCNH2 (Homo sapiens), sequence (Q12809 whole entry, looked up): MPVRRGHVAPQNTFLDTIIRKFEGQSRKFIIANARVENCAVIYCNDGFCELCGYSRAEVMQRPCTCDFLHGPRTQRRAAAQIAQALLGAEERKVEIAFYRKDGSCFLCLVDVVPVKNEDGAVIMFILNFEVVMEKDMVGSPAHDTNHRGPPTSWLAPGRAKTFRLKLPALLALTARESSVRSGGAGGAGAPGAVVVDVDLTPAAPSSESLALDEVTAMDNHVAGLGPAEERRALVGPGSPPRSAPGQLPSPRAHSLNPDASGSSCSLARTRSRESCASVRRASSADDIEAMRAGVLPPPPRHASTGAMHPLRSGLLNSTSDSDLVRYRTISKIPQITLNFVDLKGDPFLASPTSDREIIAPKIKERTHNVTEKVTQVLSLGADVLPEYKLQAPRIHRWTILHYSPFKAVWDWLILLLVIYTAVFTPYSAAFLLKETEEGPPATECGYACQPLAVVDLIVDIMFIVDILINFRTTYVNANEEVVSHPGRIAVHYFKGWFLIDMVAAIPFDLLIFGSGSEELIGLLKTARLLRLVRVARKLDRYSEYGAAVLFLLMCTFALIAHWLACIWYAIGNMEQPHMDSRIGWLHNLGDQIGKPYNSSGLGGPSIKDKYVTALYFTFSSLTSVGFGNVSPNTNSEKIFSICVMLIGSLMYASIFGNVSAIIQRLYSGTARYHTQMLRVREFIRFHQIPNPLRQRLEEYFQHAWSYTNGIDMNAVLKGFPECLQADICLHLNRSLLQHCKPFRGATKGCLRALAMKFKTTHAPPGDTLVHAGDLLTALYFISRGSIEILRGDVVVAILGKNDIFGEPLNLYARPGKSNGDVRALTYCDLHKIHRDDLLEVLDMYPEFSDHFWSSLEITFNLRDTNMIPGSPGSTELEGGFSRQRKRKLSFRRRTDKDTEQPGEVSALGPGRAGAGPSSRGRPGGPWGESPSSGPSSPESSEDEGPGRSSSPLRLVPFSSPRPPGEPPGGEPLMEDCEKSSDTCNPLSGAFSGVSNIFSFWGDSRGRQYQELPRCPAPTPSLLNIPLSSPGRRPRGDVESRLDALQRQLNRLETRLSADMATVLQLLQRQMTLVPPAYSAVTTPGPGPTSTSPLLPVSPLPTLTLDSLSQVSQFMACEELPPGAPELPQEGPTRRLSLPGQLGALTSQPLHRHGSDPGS
# Cytochrome P450 2D6 (Homo sapiens), sequence (P10635 whole entry, looked up): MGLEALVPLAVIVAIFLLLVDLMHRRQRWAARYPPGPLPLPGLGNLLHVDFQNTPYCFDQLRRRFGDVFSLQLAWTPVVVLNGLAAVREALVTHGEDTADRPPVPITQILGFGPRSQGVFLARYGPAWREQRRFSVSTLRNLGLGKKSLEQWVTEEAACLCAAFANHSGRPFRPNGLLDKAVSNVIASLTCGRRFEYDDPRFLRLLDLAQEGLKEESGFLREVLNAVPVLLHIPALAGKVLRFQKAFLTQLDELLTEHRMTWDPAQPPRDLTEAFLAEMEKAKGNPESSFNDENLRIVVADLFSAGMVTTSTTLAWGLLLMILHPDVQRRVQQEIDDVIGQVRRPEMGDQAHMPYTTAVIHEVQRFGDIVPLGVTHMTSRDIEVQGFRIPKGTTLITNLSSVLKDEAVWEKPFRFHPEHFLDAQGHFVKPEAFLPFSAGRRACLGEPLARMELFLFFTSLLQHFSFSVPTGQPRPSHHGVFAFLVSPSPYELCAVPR
# Nuclear receptor subfamily 1 group I member 2 (Homo sapiens), sequence (O75469 whole entry, looked up): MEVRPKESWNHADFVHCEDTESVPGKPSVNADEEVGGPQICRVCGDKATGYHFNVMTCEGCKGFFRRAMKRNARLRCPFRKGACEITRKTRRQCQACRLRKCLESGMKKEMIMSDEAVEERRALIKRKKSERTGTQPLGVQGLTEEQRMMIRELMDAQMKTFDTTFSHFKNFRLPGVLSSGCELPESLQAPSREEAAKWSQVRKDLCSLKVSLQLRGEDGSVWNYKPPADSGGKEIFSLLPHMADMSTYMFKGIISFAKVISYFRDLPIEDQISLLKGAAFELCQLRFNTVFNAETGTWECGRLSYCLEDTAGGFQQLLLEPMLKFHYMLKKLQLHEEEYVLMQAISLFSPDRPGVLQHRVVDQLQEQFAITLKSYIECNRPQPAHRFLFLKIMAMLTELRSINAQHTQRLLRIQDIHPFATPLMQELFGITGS
# Cytochrome P450 3A4 (Homo sapiens), sequence (P08684 whole entry, looked up): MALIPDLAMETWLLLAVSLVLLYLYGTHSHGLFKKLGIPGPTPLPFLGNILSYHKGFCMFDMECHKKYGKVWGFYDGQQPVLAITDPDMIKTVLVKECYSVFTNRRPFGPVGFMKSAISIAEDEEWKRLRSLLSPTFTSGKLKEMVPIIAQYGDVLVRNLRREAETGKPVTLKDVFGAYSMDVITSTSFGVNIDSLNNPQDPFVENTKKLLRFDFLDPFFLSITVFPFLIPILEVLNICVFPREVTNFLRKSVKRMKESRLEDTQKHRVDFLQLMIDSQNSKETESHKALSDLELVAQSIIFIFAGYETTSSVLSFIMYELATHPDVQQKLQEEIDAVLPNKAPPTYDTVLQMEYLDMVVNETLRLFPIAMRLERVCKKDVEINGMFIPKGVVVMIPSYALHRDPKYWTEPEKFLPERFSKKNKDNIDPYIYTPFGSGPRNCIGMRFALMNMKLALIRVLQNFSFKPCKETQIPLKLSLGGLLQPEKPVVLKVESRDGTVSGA
# Cytochrome P450 2C19 (Homo sapiens), sequence (P33261 whole entry, looked up): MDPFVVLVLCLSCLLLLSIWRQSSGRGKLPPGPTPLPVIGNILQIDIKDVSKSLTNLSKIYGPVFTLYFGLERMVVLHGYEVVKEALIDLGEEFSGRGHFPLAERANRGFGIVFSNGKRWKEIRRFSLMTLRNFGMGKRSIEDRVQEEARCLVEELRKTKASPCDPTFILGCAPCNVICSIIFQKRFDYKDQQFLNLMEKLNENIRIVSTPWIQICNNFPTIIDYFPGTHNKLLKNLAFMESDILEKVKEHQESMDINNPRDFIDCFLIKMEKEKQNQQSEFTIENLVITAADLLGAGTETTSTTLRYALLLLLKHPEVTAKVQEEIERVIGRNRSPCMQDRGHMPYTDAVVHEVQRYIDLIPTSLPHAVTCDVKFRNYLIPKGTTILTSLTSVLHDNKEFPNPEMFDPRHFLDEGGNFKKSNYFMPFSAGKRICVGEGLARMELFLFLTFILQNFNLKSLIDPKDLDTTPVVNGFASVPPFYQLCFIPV
# Nuclear receptor subfamily 1 group I member 2 (Rattus norvegicus), sequence (Q9R1A7 whole entry, looked up): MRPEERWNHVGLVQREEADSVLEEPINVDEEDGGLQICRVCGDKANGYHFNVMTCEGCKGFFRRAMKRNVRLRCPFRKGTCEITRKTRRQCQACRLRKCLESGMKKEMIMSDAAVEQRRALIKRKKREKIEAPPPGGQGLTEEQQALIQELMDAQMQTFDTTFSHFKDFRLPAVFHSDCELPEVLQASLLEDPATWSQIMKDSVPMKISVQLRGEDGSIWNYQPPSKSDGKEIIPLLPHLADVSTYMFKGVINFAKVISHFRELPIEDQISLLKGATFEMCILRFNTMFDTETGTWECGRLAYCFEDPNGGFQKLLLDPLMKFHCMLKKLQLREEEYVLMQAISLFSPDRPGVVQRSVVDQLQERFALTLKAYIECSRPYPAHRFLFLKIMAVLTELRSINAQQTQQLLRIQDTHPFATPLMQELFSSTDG
SMILES,Potency [1],Potency [2],Potency [3],Potency [4],outcome [5],Potency [6],Potency [7],Potency [8],Potency [9],Potency [10],Potency [11],Potency [12],Potency [13],Potency [14],Potency [15],Potency [16]
CC(C)c1nnc2ccc(-c3ocnc3-c3cc(F)ccc3F)cn12,inactive,inactive,inactive,inactive,inactive,inactive,48.6 µM (active),56.4 µM (active),5.64 µM (active),35.6 µM (active),inactive,inactive,–,–,–,–
CC1=C(C=O)C(C)(C)CCC1,inactive,inactive,inactive,inactive,inactive,–,27.3 µM (active),–,–,inactive,inactive,–,inactive,–,–,–
Cc1nccn1-c1ccc(Sc2cccc(C3(C(N)=O)CCOCC3)c2)cc1,inactive,8.63 µM (active),inactive,7.7 µM (active),inactive,–,13.7 µM (active),20 µM (active),5.64 µM (active),–,–,7.96 µM (active),35.6 µM (active),–,–,–
Fc1ccccc1[C@@H](F)COC1CCC(Nc2ncnc3[nH]ncc23)CC1 (stereo partly specified),inactive,27.3 µM (active),inactive,30.6 µM (active),inactive,–,inactive,79.6 µM (active),31.7 µM (active),inactive,inactive,inactive,–,–,–,–
COc1cc2c(cc1OC)-c1cc(=Nc3c(C)cc(C)cc3C)n(C)c(=O)n1CC2,inactive,inactive,inactive,29.8 µM (active),inactive,–,9.44 µM (active),17.4 µM (active),1.1 µM (active),inactive,–,–,13.8 µM (active),inactive,6.31 µM (active),–
CCCCC(=O)O[C@]1(C(=O)CO)CC[C@H]2[C@@H]3CCC4=CC(=O)CC[C@]4(C)[C@H]3[C@@H](O)C[C@@]21C,inactive,inactive,inactive,inactive,–,inactive,26.6 µM (active),inactive,–,inactive,inactive,3.47 µM (active),–,inactive,inactive,6.31 µM (active)
CCCCCCCC/C=C\CCCCCCCC(=O)OC(CO)CO,inactive,inactive,inactive,inactive,inactive,–,inactive,71 µM (active),20 µM (active),71 µM (active),inactive,17.8 µM (active),–,–,–,–
CO[Si](C)(OC)OC,inactive,inactive,inactive,inactive,inactive,inactive,inactive,inactive,inactive,–,inactive,4.91 µM (active),–,–,–,–
C=CC(C)(O)CCCC(C)CCCC(C)CCCC(C)C (stereo unspecified),inactive,inactive,inactive,inactive,inactive,inactive,24.2 µM (active),inactive,–,35.4 µM (active),inactive,inactive,–,–,–,–
O=C(CCCCCCCCC#CI)Oc1ccccc1,inactive,inactive,inactive,inactive,inactive,inactive,inactive,inactive,17.4 µM (active),–,inactive,inactive,–,–,–,–
